# Measurements as given in PubChem BioAssay AID2810 (NMMLSC, 2010).
# The campaign covered roughly 1,200 compounds. About 65 (5%) were called active.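 Rule for the calls: active = at either tested dose, response and 90th-percentile vesicle-stain brightness of CD8 cells under set limits and under 9% cells vesicle-bound; inactive = the rest.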 Shown is part of a subset that was picked to be rich in actives.
# Experiment: modulators of CD8 T cell-vesicle binding, confirmation, cherry-picked primary hits, two concentrations (AID 2810);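 note: lower values mean blocking of vesicle binding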;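 for percent response (vesicle binding): ratio of mean FL2 vesicle stain of CD8+ cells to that row's control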
# Details: 2C CD8+ T cell-vesicle binding, flow cytometry; for double positive events: CD8+/vesicle+ events
# [1] = at 15.4 µM, stronger effect = lower value
Structure (SMILES),double positive events (at 7.7 µM) [%],double positive events [1] [%],percent response (vesicle binding) [1],"percent response (vesicle binding) (response, at 7.7 µM) [%]"
O=C(NCC(=O)N1CCN(C(=O)c2ccccc2)CC1)c1ccccc1,13.6,10.6,148% (inactive),158
COc1ccc(NC(=O)Nc2ccc(O)c3ccccc23)cc1,5.3,10,103% (active),35.3
NC(=S)N/N=C/c1ccccc1OCCSc1ccc(Cl)cc1,7,28,262% (inactive),76.6
CC(/C=C/c1ccc(C)o1)=C\C(=O)O,19.1,19.8,196% (inactive),227
COc1ccccc1CNC(=O)C1CCC1,33.3,24.2,232% (inactive),953
COc1cc(CC(=O)OCC(=O)NCc2ccc(C)cc2)cc(OC)c1OC,12.7,21.2,138% (inactive),165
Cc1ccc(C(=O)NC(C)CCc2ccccc2)cc1[N+](=O)[O-] (configuration not stated),27,32.4,199% (inactive),481
Cc1ccc(NC(=O)C2CCCO2)cc1[N+](=O)[O-] (configuration not stated),25.5,9.4,161% (inactive),161
CCSc1ncnc2sc(C)c(C)c12,7.6,17.4,318% (inactive),354
Cc1ccc(/C=N/Nc2ccc(F)cc2F)s1,17.7,29.3,280% (inactive),159
COc1cc(CNCc2cccnc2)ccc1OCC(=O)NC1CCCCC1,18.4,5.7,32.6% (active),303
C=CCN(c1ccc(Br)cc1C(=O)OC)S(C)(=O)=O,29.1,2.3,35.1% (active),465
COc1ccc(NCC(O)Cn2c(C)c(C)c3ccccc32)cc1 (configuration not stated),11.5,16.3,63.6% (inactive),101
CCOC(=O)C1(Cc2cccc(OC)c2)CCN(C/C=C/c2ccccc2)CC1,25.8,11,119% (inactive),269
CC(C)(CNC(=O)c1cc2c(s1)CCCC2)N1CCOCC1,8,20.9,213% (inactive),164
COc1ccc([C@H]2CC(=O)C=C(c3ccc(OC)nc3)C2)cc1,14.2,9.6,212% (inactive),129
CCn1c(SCC(=O)NCC2CCCO2)nnc1-c1c[nH]c2ccccc12 (configuration not stated),14.2,13.6,286% (inactive),430
CCOC(=O)c1ccc(S(=O)(=O)N2CCN(C3CCCC3)CC2)cc1,11.3,23.3,294% (inactive),107
CCOC(=O)CSc1nnnn1-c1cc(OC)c(Cl)cc1OC,20.1,5.9,53.3% (active),312
CCOc1ccc(-c2csc(NNC3=NCCCCC3)n2)cc1,15.2,1.4,52.5% (active),178
Nc1nc(SCCO)[nH]c(=O)c1NC(=O)c1ccc(Br)o1,11.9,25.8,393% (inactive),383
CCn1nc(C(=O)NCCc2ccc3c(c2)OCCO3)c2ccccc2c1=O,9.8,15.2,173% (inactive),148
O=C(/C=C/c1ccccc1)OCC(=O)c1ccc[nH]1,14.3,30.2,439% (inactive),424

Structure (SMILES),double positive events (at 7.7 µM) [%],double positive events [1] [%],percent response (vesicle binding) [1],"percent response (vesicle binding) (response, at 7.7 µM) [%]"
O=C(CSCCO)N1CCc2ccccc21,9.8,26,310% (inactive),415
Cc1cc(C(=O)NCc2cc(C(=O)O)oc2C)c(C)o1,29.4,14.9,86.2% (inactive),224
CCOC(=O)c1sc(NC(=O)CSc2ncn[nH]2)c(C#N)c1C,36.7,26.4,617% (inactive),394
COc1ccc(C(=O)CSc2nnc(CNC(=O)c3ccc(OC)c(OC)c3)n2C)cc1,7.6,15.6,136% (inactive),300
O=C(NC(=S)NCc1ccco1)c1ccc(Br)cc1,18.8,5.9,52.9% (active),186
COc1ccc([C@H]2CC(=O)C=C(c3ccc4c5c(cccc35)CC4)C2)cc1,6.5,29.8,626% (inactive),271
O=C(c1ccco1)N1CCN(C(c2ccccc2Cl)c2nnnn2Cc2ccco2)CC1 (configuration not stated),15.1,6.3,40.7% (active),456
O=C(O)C1CCC(Cn2c(SCc3cc(=O)n4cc(Cl)ccc4n3)nc3ccsc3c2=O)CC1 (configuration not stated),29.3,9,76.3% (inactive),339
Cc1cc(F)ccc1S(=O)(=O)N1CCCOC1CNC(=O)C(=O)NC1CCCC1 (configuration not stated),11.7,9.3,255% (inactive),451
COc1cc(CNCCc2ccc(S(N)(=O)=O)cc2)ccc1OCC(=O)N1CCCCC1,11.5,19.2,229% (inactive),370
CCOCC(=O)Nc1ccc(S(=O)(=O)N2CCC(c3nc4ccccc4[nH]3)CC2)cc1,7.3,21.4,156% (inactive),124
Cc1ccc(NC(=O)C2c3ccccc3Oc3ccccc32)c(C)c1,12.5,28.2,175% (inactive),230
COc1ccc(C(=O)C(C)OC(=O)c2sc(C)nc2C)cc1 (configuration not stated),12.6,13.7,349% (inactive),113
CC(Sc1nc2ccccc2s1)C(=O)Nc1ccc2c(c1)OCO2 (configuration not stated),9,28,533% (inactive),344
CC1(C)Cc2c(C#N)c(NC3CCCCC3)nc(-c3ccco3)c2CO1,5.9,2.8,33.8% (active),107
COc1cccc(NC(=O)Nc2ccc3nc(C)c(C)nc3c2)c1,9.8,8.7,103% (inactive),154
COC(=O)[C@]1(C)N[C@H](CN(C)S(=O)(=O)c2ccc(OC(F)(F)F)cc2)[C@@H]2C(=O)N(C)C(=O)[C@@H]21,9.2,26.1,907% (inactive),443
CCCC(=O)N1CCc2cc(OC)c(OC)cc2C1COc1ccccc1OC (configuration not stated),21.6,13.8,128% (inactive),276
CCOC(=O)C1CCN(C(=O)c2ccc(NC(=O)C3CCCO3)cc2)CC1 (configuration not stated),27.3,1.9,21.8% (active),–
COc1ccc([C@H]2CC(=O)C=C(c3cccc(Cl)c3)C2)cc1,37.2,4.7,129% (inactive),315
O=C(OCCOc1cccc(Cl)c1)c1ccc(F)c(S(=O)(=O)N2CCOCC2)c1,24.5,0.7,42.7% (active),333
CC1=C/C(=C(\c2ccc(O)c(C)c2)c2ccccc2S(=O)(=O)O)C=CC1=O,8.5,0.5,14.6% (active),142
CCOc1ccc(-c2cn(-c3ccc(OC)cc3)c(SC)n2)cc1,11.4,13.4,155% (inactive),303

Structure (SMILES),double positive events (at 7.7 µM) [%],double positive events [1] [%],percent response (vesicle binding) [1],"percent response (vesicle binding) (response, at 7.7 µM) [%]"
O=C(NCc1cccnc1)C(=O)NCC(c1ccco1)N1CCN(c2ccccc2)CC1 (configuration not stated),20.2,6.1,135% (inactive),202
CCOC(=O)C1CCN(C(=O)CN2C(=O)c3ccccc3S2(=O)=O)CC1,13,23,203% (inactive),166
COc1ccc(NC(=O)Nc2c(O)ccc3ccccc23)cc1,5.2,17.7,132% (inactive),173
COc1ccccc1CNC(=O)CN(Cc1ccc(Cl)cc1)S(C)(=O)=O,25.3,7.2,127% (inactive),441
Nc1nnc(SCCOc2ccc(Br)cc2)s1,34.9,15.9,217% (inactive),294
C/C(=N\Nc1nc2ccccc2[nH]1)c1cc2ccccc2o1,14.4,31.4,271% (inactive),266
C=CCn1c(C)cc(-c2csc(NCC)n2)c1C,11.2,24.9,196% (inactive),160
Cc1cccc(C)c1OCc1nnc(NC(=O)CSc2ccc(Cl)cc2)s1,31.8,24.4,211% (inactive),221
Cc1ccc(CN2CC(=O)N3[C@H]4c5cc(C)ccc5OC[C@@H]4[C@H](c4ccccc4)[C@]3(C)C2=O)cc1,8.3,11.2,109% (inactive),231
CC(C)C(=O)N1CCC2(CC1)Oc1ccc(Cl)cc1C(=O)C21CC(c2cccnc2)=NO1 (configuration not stated),6.8,15,197% (inactive),109
O=C(COC(=O)C1(c2cccc(F)c2)CCCC1)NCc1ccc2c(c1)OCO2,15.2,3.1,106% (inactive),82.7
COc1ccc(CN2C(=O)C(C)Nc3ncnc(N4CCN(c5ccccn5)CC4)c32)cc1 (configuration not stated),8.2,4.1,33.1% (active),235
COc1ccc(C2=CC(=O)CC(c3ccc(OC)cc3)C2)cc1 (configuration not stated),14.8,3.2,110% (inactive),120
CCc1c(C)nc(SCC(=O)Nc2nc(-c3ccc(OC)cc3)cs2)[nH]c1=O,33.4,10.4,192% (inactive),289
COc1ccc(/C=C2\SC(N3CCc4ccccc4C3)=NC2=O)cc1OC,22.6,2.9,42% (active),201
O=C(NCc1ccncc1)C(=O)NCC(c1ccco1)N1CCN(c2ccccc2F)CC1 (configuration not stated),28.7,13.3,251% (inactive),276
CCOC(=O)N1CCN(Cc2nc(-c3ccc(C)cc3)no2)CC1,14.7,4.6,63% (inactive),286
COc1ccc([N+](=O)[O-])cc1NC(=O)c1ccc(N(Cc2ccccc2C)S(C)(=O)=O)cc1,8.4,2.9,47.7% (active),131
COC(=O)CN1C(=S)N(C)C(=O)C1CC(=O)Nc1ccccc1 (configuration not stated),18.9,12.8,120% (inactive),896
Cc1ccc(C(=O)Nc2cccc(-c3cn4ccccc4n3)c2)cc1,7.7,10.4,300% (inactive),439
CCOc1ccccc1NC(=O)CN(c1ccc(C)cc1)S(=O)(=O)c1c(C)noc1C,30.1,16.7,129% (inactive),502
